Laboratory results published in PubChem BioAssay.
Entries with a potency or affinity are not part of this list. Records with an inconclusive call do not appear. Calls of active or inactive are those of the source. Unless noted, the rule behind the calls is not given here.

Tests used:
[1] = cytotoxicity in PAX8-dependent RMG-1 cells, dose response, cell-based, cherry-pick (AID 687029;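 active = signal drop whose fitted half-maximal concentration is at most twice the top valid dose, in every test run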;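 note: cells exposed to compound for 96 hours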)
[2] = cytotoxicity in IOSE-T80 ovarian epithelial cells, dose response, selectivity assay for PAX8 inhibitor project, cell-based, cherry-pick (AID 687032;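 active = fitted half-maximal concentration for viability loss no higher than twice the top valid dose, in every repeat run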;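 note: cells exposed to compound for 96 h before reading; 0% = neutral control wells and -100% = 2 µM mitoxantrone kill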)
[3] = inhibitors of CMV-promoter luciferase reporter, dose response, counter-screen for Pax8 inhibitor project, cell-based, HEK293, luminescence, dry powder (AID 743020;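 active = signal-lowering compounds whose fitted half-maximal concentration is at or below twice the top tested dose in every run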;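 note: HEK293 cells stably expressing the CMV luciferase reporter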)
[4] = IGROV1 ovarian cancer cell cytotoxicity, dose response, PAX8 inhibitor project, plate reader, dry powder samples (AID 743043);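 note: more negative means fewer viable cells or more cytotoxicity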
[5] = NIH:OVCAR-3 ovarian cancer cell cytotoxicity, dose response, PAX8 inhibitor project, plate reader, dry powder samples (AID 743044); details: max activity: at 35 µM, stronger effect = lower value unless noted
[6] = IOSE-T80 ovarian epithelial cell cytotoxicity, dose response, cytotoxicity control for PAX8 inhibitor project, plate reader, dry powder samples (AID 743045);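 note: 0% = neutral control median and -100% = positive control median; more negative values mean more cell killing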
[7] = A2780 ovarian cancer cell cytotoxicity, dose response, cytotoxicity control, plate reader, dry powder samples (AID 743046);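 note: 0% = neutral control wells and -100% = cytotoxic reference compound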
[8] = cytotoxicity in OVCAR8 ovarian cancer cells, dose response, PAX8 project, cell-based, plate reader, dry powder samples (AID 743197)
[9] = non-specific cell cytotoxicity, dose response, cytotoxicity control for PAX8 inhibitor project, plate reader, dry powder samples (AID 743021)
[10] = HepG2 cell cytotoxicity, dose response, cytotoxicity control, plate reader, cherry-pick, antagonist series (AID 743416);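 note: 0% = neutral control wells and -100% = positive control wells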

Measured: max activity

CCCNC(=O)Nc1ccc2c(c1)OC[C@@H](C)N(Cc1ccc(-c3ccccn3)cc1)C[C@@H](C)[C@H](OC)CN(C)C2=O
inactive: [1] | [2] | [3] | [4] | [5] 19.6% [at 1 µM, stronger effect = lower value] | [6] | [7] | [8]

N#C[C@@H]1[C@H](c2ccc(-c3ccccc3F)cc2)[C@@H](CO)N1C(=O)Cc1ccccc1
inactive: [1] | [2] | [3] | [9] | [7] | [8]

C[C@@H]1CCCCO[C@@H](CN(C)C(=O)c2ccccc2)[C@@H](C)CN([C@@H](C)CO)C(=O)c2cc(NC(=O)Nc3ccc(C(F)(F)F)cc3)ccc2O1
inactive: [1] | [2] | [3] | [4] | [6] | [7]

COc1ccc(S(=O)(=O)N(C)C[C@H]2Oc3c(NC(=O)Nc4ccc(C(F)(F)F)cc4)cccc3C(=O)N([C@@H](C)CO)C[C@H]2C)cc1
not listed: [5] | [9] | [10]
inactive: all other assays above

C[C@@H]1CN([C@H](C)CO)C(=O)c2cc(NC(=O)Nc3ccc(C(F)(F)F)cc3)ccc2O[C@@H](C)CCCCO[C@@H]1CN(C)C(=O)NC1CCCCC1
not listed: [5] | [9] | [10]
inactive: all other assays above

CCCC#Cc1ccc([C@H]2[C@@H](CO)N(C(=O)C3CCCCC3)[C@H]2C#N)cc1
not listed: [5] | [9] | [10]
inactive: all other assays above

Cc1cccc(-c2ccc([C@H]3[C@H]4CN(S(=O)(=O)c5cccc(C)c5)CCCCN4[C@H]3CO)cc2)c1
inactive: [1] | [2] | [3] | [4] | [6] | [7]

C[C@@H]1CN([C@@H](C)CO)C(=O)c2cc(NC(=O)Nc3ccc(F)cc3)ccc2O[C@@H](C)CCCCO[C@H]1CN(C)Cc1ccc(C(F)(F)F)cc1
inactive: [1] | [2] | [3] | [4] | [6]

N#C[C@H]1[C@@H](c2ccc(C#CC3CCCCC3)cc2)[C@@H](CO)N1S(=O)(=O)c1ccccc1
not listed: [5] | [9] | [10]
inactive: all other assays above

COc1cccc(C#Cc2ccc([C@@H]3[C@H](C#N)N(C(=O)c4ccccn4)[C@H]3CO)cc2)c1
inactive: [1] | [2] | [3] | [4] | [5] 39.4% | [6]

COc1ccc(-c2csc3ncnc(Sc4nnnn4C)c23)cc1
inactive: [1] | [2] | [3] | [9] | [10]

N#C[C@H]1[C@@H](c2ccc(C#Cc3ccccc3F)cc2)[C@@H](CO)N1C(=O)C1CCCCC1
inactive: [1] | [2] | [3] | [4] | [6] | [8]

COc1cccc(C#Cc2ccc([C@@H]3[C@@H](C#N)N(C(=O)C4CCCCC4)[C@H]3CO)cc2)c1
inactive: [1] | [2] | [3] | [4] | [5] 22.8% [at 1 µM, stronger effect = lower value] | [6] | [7]

C[C@H](CO)N1C[C@H](C)[C@@H](CN(C)Cc2ccc(C(F)(F)F)cc2)Oc2ccc(NS(=O)(=O)c3ccccc3)cc2CC1=O
inactive: [1] | [2] | [3] | [4] | [6]

COc1ccccc1C#Cc1ccc2c(c1)O[C@H](CN(C)Cc1ccncc1)[C@@H](C)CN([C@@H](C)CO)S2(=O)=O
not listed: [5] | [9] | [10]
inactive: all other assays above

C[C@H](CO)N1C[C@H](C)[C@@H](CN(C)Cc2ccc(-c3ccccc3)cc2)Oc2ccc(NC(=O)C3CC3)cc2CC1=O
inactive: [1] | [2] | [3] | [4] | [5] 42.3% [at 2.1 µM, stronger effect = lower value] | [6] | [7] | [8]

CN(C)CC(=O)N1CCCCN2[C@H](CO)[C@H](c3ccc(/C=C/c4ccccc4)cc3)[C@H]2C1
inactive: [1] | [2] | [3] | [4] | [6] | [7]

COc1ccc(NC(=O)Nc2ccc3c(c2)C(=O)N([C@@H](C)CO)C[C@@H](C)[C@H](CN(C)Cc2ccc(C(F)(F)F)cc2)O3)cc1
inactive: [1] | [2] | [3] | [4] | [5] 30.5% [at 30 µM, stronger effect = lower value] | [6] | [7] | [8]

C[C@@H]1CN([C@H](C)CO)C(=O)c2cc(NC(=O)Nc3ccc(C(F)(F)F)cc3)ccc2O[C@@H](C)CCCCO[C@@H]1CN(C)Cc1ccncc1
inactive: [1] | [2] | [3] | [9] | [8]

CC(C)CC#Cc1ccc2c(c1)O[C@H](CN(C)S(=O)(=O)c1ccc(F)cc1)[C@H](C)CN([C@H](C)CO)S2(=O)=O
inactive: [1] | [2] | [3] | [4] | [6] | [7]

Cn1nnnc1Sc1ncnc2scc(-c3ccc4c(c3)OCO4)c12
inactive: [1] | [2] | [3] | [9] | [10]

O=C(Nc1ccccc1)N1CCCCN2[C@H](CO)[C@H](c3ccc(C#Cc4ccccc4)cc3)[C@H]2C1
not listed: [5] | [9] | [10]
inactive: all other assays above

C[C@@H]1CN([C@H](C)CO)C(=O)CCCn2nncc2CO[C@H]1CN(C)Cc1ccc(Oc2ccccc2)cc1
inactive: [1] | [2] | [3] | [4] | [5] 10.8% [at 4.2 µM, stronger effect = lower value] | [6] | [7] | [8]

C[C@H](O)C#Cc1ccc2c(c1)O[C@@H](CN(C)Cc1ccc(-c3ccccc3)cc1)[C@@H](C)CN([C@H](C)CO)S2(=O)=O
inactive: [1] | [2] | [3] | [4] | [5] -11.2% | [6] | [7]

C[C@H](CO)N1C[C@H](C)[C@@H](CN(C)S(=O)(=O)c2ccc(Cl)cc2)OCCCC[C@H](C)Oc2ccc(NS(=O)(=O)c3cccs3)cc2C1=O
inactive: [1] | [2] | [3] | [4] | [7]

COc1ccc(NC(=O)N2C[C@@H]3N[C@H](C2)[C@@H]3c2ccc(-c3ccc(OC)cc3)cc2)cc1
inactive: [1] | [2] | [3] | [7]

COc1ccc(NC(=O)Nc2ccc3c(c2)C(=O)N([C@H](C)CO)C[C@@H](C)[C@H](CN(C)Cc2ccc(C(F)(F)F)cc2)OCCCC[C@H](C)O3)cc1
inactive: [1] | [2] | [3] | [6] | [7]

COc1ccccc1NC(=O)N1CCCCN2[C@H](CO)[C@H](c3ccc(-c4cccc(C)c4)cc3)[C@H]2C1
inactive: [1] | [2] | [3] | [6] | [7] | [8]

CCCNC(=O)N(C)C[C@H]1N[C@@H](CO)[C@@H]1c1ccc(C2=CCCCC2)cc1
inactive: [1] | [2] | [3] | [7]

O=C(c1ccc(F)cc1)N1CC(=O)N2[C@@H](CO)[C@@H](c3ccc(C#Cc4ccc(F)cc4)cc3)[C@@H]2C1
inactive: [1] | [2] | [3] | [6] | [7]

Fc1cccc(CN2C[C@@H]3N[C@H](C2)[C@@H]3c2ccc(-c3cccc(F)c3)cc2)c1
inactive: [1] | [2] | [3] | [4] | [7]

COc1ccc(-c2ccc3c(c2)[C@H]2[C@H](CCN2S(=O)(=O)c2ccc(F)cc2)[C@H](CO)N3C)cc1
inactive: [1] | [2] | [3] | [6] | [7]

C[C@H](CO)N1C[C@H](C)[C@@H](CN(C)Cc2ccc(-c3ccccc3)cc2)Oc2ccc(NS(=O)(=O)c3ccccc3)cc2CC1=O
inactive: [1] | [2] | [3] | [5] 6.95% | [6] | [8]

COc1ccccc1-c1ccc([C@@H]2[C@@H]3CN(S(=O)(=O)c4ccc(-c5ccccc5)cc4)C[C@H]2N3)cc1
inactive: [1] | [2] | [3] | [6] | [7]

Cc1ccc(S(=O)(=O)Nc2ccc3c(c2)C(=O)N([C@H](C)CO)C[C@H](C)[C@H](CN(C)Cc2ccc(C(F)(F)F)cc2)OCCCC[C@H](C)O3)cc1
inactive: [1] | [2] | [3] | [4] | [7]

C[C@H](CO)N1C[C@H](C)[C@H](CN(C)Cc2ccc(C(F)(F)F)cc2)OCCCC[C@H](C)Oc2ccc(NC(=O)Cc3ccccc3)cc2C1=O
inactive: [1] | [2] | [3] | [6]

O=C(C[C@H]1CC[C@H]2[C@@H](COC[C@@H](O)CN2S(=O)(=O)c2cccc(Cl)c2)O1)Nc1ccc(-c2ccccc2)cc1
inactive: [1] | [2] | [3] | [6] | [7]

Cc1ccccc1-c1ccc([C@@H]2[C@H](CO)N3CCCCN(C(=O)Nc4cccc(F)c4)C[C@@H]23)cc1
inactive: [1] | [2] | [3] | [6] | [7] | [8]

C[C@H](CO)N1C[C@H](C)[C@@H](CN(C)S(=O)(=O)c2cccs2)OCCCC[C@H](C)Oc2ccc(NS(=O)(=O)c3ccc(Cl)cc3)cc2C1=O
inactive: [1] | [2] | [3] | [6] | [7]

C[C@@H]1CN([C@H](C)CO)C(=O)c2cc(NC(=O)Nc3ccc(C(F)(F)F)cc3)ccc2O[C@@H](C)CCCCO[C@@H]1CN(C)Cc1ccccc1
inactive: [1] | [2] | [3] | [6]
